From PubChem BioAssay (NCI)
Compounds without any hit were thinned out: in the full panel of roughly 83,000, 20% have a hit.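 Compound tested at a single concentration for 48 hours in 96-well plates; a percent growth value below 10 was scored as active.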 The source made the active and inactive calls.

System: SK-OV-3 ovarian
Test: NCI-60 one-dose screen, 48 h (100 = growth as untreated, 0 = no growth, -100 = all killed)
Conditions: 10 µM unless noted

Row | SMILES | growth
1 | Cn1c(=O)c2[nH]c(SC/C(=N/O)c3ccc(Br)cc3)nc2n(C)c1=O | -33.3% (active)
2 | Cc1c2ncccc2nc2[nH]c3ccc(OCCN(C)C)cc3c12 | 38.1% (inactive)
3 | COc1ccc(-c2cc(C(=O)N3N=C(c4ccc(N)cc4)CC3c3ccc(Cl)cc3)c3ccccc3n2)cc1 (stereo not drawn) | 21.6% (inactive)
4 | Cc1oc(-c2ccc(Cl)cc2)nc1C1=NN(C(=O)c2ccncc2)C(c2ccccc2)C1 (stereo not drawn) | 91.9% (inactive)
5 | Nc1cc(C(=O)O)cc(-n2c(O)c(C=C3N=c4ccccc4=N3)sc2=S)c1 | 99.9% (inactive)
6 | Nc1ncnc2c1N=C(c1ccc(F)cc1)CC(c1cccc(Nc3ccnc4cc(Cl)ccc34)c1)N2 (stereo not drawn) | 98.9% (inactive)
7 | CCNC(=O)N1CCc2c(Br)c3c(c(OC)c2C1Cc1ccc(OC)cc1)OCO3 (stereo not drawn) | 27.6% (inactive)
8 | Nc1nc2ccccc2c2c(=O)c3cc(Cl)ccc3sc12 | 79.8% (inactive)
9 | Cc1ccc(S(=O)(=O)c2nc(-c3ccccc3)oc2SCC(N)=O)cc1 | 98.3% (inactive)
10 | CCCN(CCSSCCNc1nc(N(C)O)nc(N(C)O)n1)c1nc(N(C)O)nc(N(C)O)n1 | 57.1% (inactive)
11 | COc1cc(C=C2C(=O)NC(=S)NC2=O)cc(CN2CCCC2)c1O | 94.4% (inactive)
12 | Cc1cc(C)c2c(c1)N(C)c1ncnc(-n3c(C)nc4cc(C)ccc43)c1CC2C (stereo not drawn) | 31.5% (inactive)
13 | COC1/C=C/OC2(C)Oc3c(C)c(O)c4c(O)c(c(/C=N/N(c5ccccc5)c5ccccc5)c(O)c4c3C2=O)NC(=O)C(C)=C/C=C/C(C)C(O)C(C)C(O)C(C)C(OC(C)=O)C1C (stereo not drawn) | 84.8% (inactive)
14 | CN(C)Cc1cc(C(C)(C)C)cc(Br)c1O | 97.4% (inactive)
15 | COC(=O)c1ccc2c(c1)c1c(C)c3cnccc3c(C)c1n2C | -15.3% (active)
16 | CN(C)CCCn1c2c(c3cnccc3c1=O)C(=O)c1ccccc1-2 | 21.5% (inactive)
17 | O=C(NNc1nc2cc(F)ccc2n2c(CN3CCOCC3)ccc12)c1ccccc1 | 27.5% (inactive)
18 | CCOC(=O)C/C(=N\Nc1cc(=O)[nH]c2ccc(OC)cc12)C(=O)OCC | 121% (inactive)
19 | COc1ccc(/C=C(/C(=O)N2CCNCC2)c2cc(OC)c(OC)c(OC)c2)cc1O | 10.1% (inactive)
20 | COC(=O)[C@]1(C)CCC[C@]2(C)[C@H]3C[C@@H]4[C@H]5[C@@H]6CC/C(=N\OCC/C(N)=N/O)[C@H]5[C@@]3(CC[C@H]21)CC4(C(C)C)O6 | 89.9% (inactive)

Row | SMILES | growth
21 | CC/C(=C(\c1ccc(Cl)cc1)c1ccc(OCCN2CCCCC2)cc1)c1ccc(O)cc1 | 68.1% (inactive)
22 | CCN(CC)CCOc1ccc(/C(=C(\C)Cc2ccc(OC)cc2)c2ccc(OC(=O)NCc3ccccc3)cc2)cc1 | 91.2% (inactive)
23 | O=[N+]([O-])c1c(O)c(Cl)cc(Cl)c1Cl | 99.2% (inactive)
24 | C=CC(=O)Nc1cccc(Oc2nccc(Nc3nnc(-c4ccc(Br)cc4)s3)n2)c1 | 91% (inactive)
25 | O=S(=O)(Nc1ccc2ccccc2c1)c1ccc(-c2cnc(C3CC3)o2)cc1 | 32.7% (inactive)
26 | CCCCCc1ccc(S(=O)(=O)Nc2ccc3nc(N)oc3c2)cc1 | 81.8% (inactive)
27 | C=CCN=c1sc(-c2ccc3ccccc3c2)cn1NC(=O)c1cc2ccc1CCc1ccc(cc1)CC2 | 82.1% (inactive)
28 | c1cc(OCCN2CCCCCC2)ccc1CNc1ccc2nc(CCC3CCCCC3)[nH]c2c1 | 82.3% (inactive)
29 | CC1=C2CC/C(C)=C/CC[C@]3(C)O[C@H]3CC/C(C)=C/[C@H]2OC1 | 95.7% (inactive)
30 | COc1ccc(C(O)c2cc3c(N)c(C(=O)Nc4cccc5ccccc45)sc3nc2C)cc1 (stereo not drawn) | 18.3% (inactive)
31 | CCOc1ncc([N+](=O)[O-])c(OCC)n1 | 97% (inactive)
32 | COc1ccc(C2[C@@H](Cl)C(=O)N2c2cc(OC)c(OC)c(OC)c2)cc1Cl (stereo partly drawn) | -0.0611% (active)
33 | CS(=O)(=O)c1ccc(-c2nc3ccccc3n2CC(=O)N/N=C/c2ccccc2)cc1 | 93.2% (inactive)
34 | CN1CCN(c2ccc(NC3=CC(=O)c4ncncc4C3=O)cc2)CC1 | -63.7% (active)
35 | Cn1c(=O)[nH]c(=O)c2nc3c(nc21)-c1ccccc1C3=O | 111% (inactive)
36 | COc1ccc(-c2cc(C(=O)N3N=C(c4ccc(N)cc4)CC3c3ccc(Cl)cc3)c3cc(OC)ccc3n2)cc1 (stereo not drawn) | 89.7% (inactive)
37 | O=c1cc(CP(=O)(O)O)c2cc(O)c(-c3ccccc3)cc2o1 | 102% (inactive)
38 | O=C1c2cccnc2C(=O)c2c1c(C(=O)OCCc1ccccn1)c1ccccn21 | -66.5% (active)
39 | Cc1cc(C(=O)CCCC(=O)c2cc(C)c(O)c(C)c2)cc(C)c1O | 98% (inactive)

System: IGROV1 ovarian
Test: as above
Conditions: 10 µM unless noted

Row | SMILES | growth
40 | Cn1c(=O)c2[nH]c(SC/C(=N/O)c3ccc(Br)cc3)nc2n(C)c1=O | 20.1% (inactive)
41 | Cc1c2ncccc2nc2[nH]c3ccc(OCCN(C)C)cc3c12 | 9.29% (active)
42 | COc1ccc(-c2cc(C(=O)N3N=C(c4ccc(N)cc4)CC3c3ccc(Cl)cc3)c3ccccc3n2)cc1 (stereo not drawn) | 43.9% (inactive)
43 | Cc1oc(-c2ccc(Cl)cc2)nc1C1=NN(C(=O)c2ccncc2)C(c2ccccc2)C1 (stereo not drawn) | 71.3% (inactive)
44 | Nc1cc(C(=O)O)cc(-n2c(O)c(C=C3N=c4ccccc4=N3)sc2=S)c1 | 86.8% (inactive)
45 | Nc1ncnc2c1N=C(c1ccc(F)cc1)CC(c1cccc(Nc3ccnc4cc(Cl)ccc34)c1)N2 (stereo not drawn) | 74.3% (inactive)
46 | CCNC(=O)N1CCc2c(Br)c3c(c(OC)c2C1Cc1ccc(OC)cc1)OCO3 (stereo not drawn) | 35.7% (inactive)
47 | Nc1nc2ccccc2c2c(=O)c3cc(Cl)ccc3sc12 | 90.2% (inactive)
48 | Cc1ccc(S(=O)(=O)c2nc(-c3ccccc3)oc2SCC(N)=O)cc1 | 101% (inactive)
49 | CCCN(CCSSCCNc1nc(N(C)O)nc(N(C)O)n1)c1nc(N(C)O)nc(N(C)O)n1 | 83% (inactive)
50 | COc1cc(C=C2C(=O)NC(=S)NC2=O)cc(CN2CCCC2)c1O | 106% (inactive)
51 | Cc1cc(C)c2c(c1)N(C)c1ncnc(-n3c(C)nc4cc(C)ccc43)c1CC2C (stereo not drawn) | 47.5% (inactive)
52 | COC1/C=C/OC2(C)Oc3c(C)c(O)c4c(O)c(c(/C=N/N(c5ccccc5)c5ccccc5)c(O)c4c3C2=O)NC(=O)C(C)=C/C=C/C(C)C(O)C(C)C(O)C(C)C(OC(C)=O)C1C (stereo not drawn) | 100% (inactive)
53 | CN(C)Cc1cc(C(C)(C)C)cc(Br)c1O | 108% (inactive)
54 | COC(=O)c1ccc2c(c1)c1c(C)c3cnccc3c(C)c1n2C | -33.1% (active)
55 | CN(C)CCCn1c2c(c3cnccc3c1=O)C(=O)c1ccccc1-2 | 3.55% (active)
56 | O=C(NNc1nc2cc(F)ccc2n2c(CN3CCOCC3)ccc12)c1ccccc1 | 3.07% (active)
57 | CCOC(=O)C/C(=N\Nc1cc(=O)[nH]c2ccc(OC)cc12)C(=O)OCC | 92.4% (inactive)
58 | COc1ccc(/C=C(/C(=O)N2CCNCC2)c2cc(OC)c(OC)c(OC)c2)cc1O | 60.2% (inactive)
59 | COC(=O)[C@]1(C)CCC[C@]2(C)[C@H]3C[C@@H]4[C@H]5[C@@H]6CC/C(=N\OCC/C(N)=N/O)[C@H]5[C@@]3(CC[C@H]21)CC4(C(C)C)O6 | 63.4% (inactive)

Row | SMILES | growth
60 | CC/C(=C(\c1ccc(Cl)cc1)c1ccc(OCCN2CCCCC2)cc1)c1ccc(O)cc1 | 66.8% (inactive)
61 | CCN(CC)CCOc1ccc(/C(=C(\C)Cc2ccc(OC)cc2)c2ccc(OC(=O)NCc3ccccc3)cc2)cc1 | 77.5% (inactive)
62 | O=[N+]([O-])c1c(O)c(Cl)cc(Cl)c1Cl | 111% (inactive)
63 | C=CC(=O)Nc1cccc(Oc2nccc(Nc3nnc(-c4ccc(Br)cc4)s3)n2)c1 | 101% (inactive)
64 | O=S(=O)(Nc1ccc2ccccc2c1)c1ccc(-c2cnc(C3CC3)o2)cc1 | 39.1% (inactive)
65 | CCCCCc1ccc(S(=O)(=O)Nc2ccc3nc(N)oc3c2)cc1 | 68.4% (inactive)
66 | C=CCN=c1sc(-c2ccc3ccccc3c2)cn1NC(=O)c1cc2ccc1CCc1ccc(cc1)CC2 | 81.3% (inactive)
67 | c1cc(OCCN2CCCCCC2)ccc1CNc1ccc2nc(CCC3CCCCC3)[nH]c2c1 | 43.2% (inactive)
68 | CC1=C2CC/C(C)=C/CC[C@]3(C)O[C@H]3CC/C(C)=C/[C@H]2OC1 | 103% (inactive)
69 | COc1ccc(C(O)c2cc3c(N)c(C(=O)Nc4cccc5ccccc45)sc3nc2C)cc1 (stereo not drawn) | 9.69% (active)
70 | CCOc1ncc([N+](=O)[O-])c(OCC)n1 | 107% (inactive)
71 | COc1ccc(C2[C@@H](Cl)C(=O)N2c2cc(OC)c(OC)c(OC)c2)cc1Cl (stereo partly drawn) | 33.5% (inactive)
72 | CS(=O)(=O)c1ccc(-c2nc3ccccc3n2CC(=O)N/N=C/c2ccccc2)cc1 | 99.7% (inactive)
73 | CN1CCN(c2ccc(NC3=CC(=O)c4ncncc4C3=O)cc2)CC1 | -86.6% (active)
74 | Cn1c(=O)[nH]c(=O)c2nc3c(nc21)-c1ccccc1C3=O | 108% (inactive)
75 | COc1ccc(-c2cc(C(=O)N3N=C(c4ccc(N)cc4)CC3c3ccc(Cl)cc3)c3cc(OC)ccc3n2)cc1 (stereo not drawn) | 39.6% (inactive)
76 | O=c1cc(CP(=O)(O)O)c2cc(O)c(-c3ccccc3)cc2o1 | 104% (inactive)
77 | O=C1c2cccnc2C(=O)c2c1c(C(=O)OCCc1ccccn1)c1ccccn21 | -0.716% (active)
78 | Cc1cc(C(=O)CCCC(=O)c2cc(C)c(O)c(C)c2)cc(C)c1O | 95.9% (inactive)
